Experimental data from PubChem BioAssay AID1159580 (chemical genetic matrix, 2015).
In all, about 5,500 compounds went through this assay and about 2,000 (36%) were called active. Another 18% or so got no clear call; they are omitted. Cut-off read from the data, not from the text of the source: active = normalized growth mostly below about 0.91 (no sharp cut-off); inconclusive = no clear call, values can overlap the other calls; inactive = mostly above about 0.92. Some of the results follow.

Assay: chemical genetic growth profiling, strain panel (AID 1159580);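 note: tested at 20 µM; growth read once vehicle control cultures reached saturation at 30 °C; 1 = growth at the plate median or of vehicle wells; lower values mean less growth of the strain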
Details: growth OD

Measured: normalized growth

CC(=O)OC1CCC2(C)C(CC(OC(C)=O)C3(C)C4=CC(=O)OC(c5ccoc5)C4(C)CCC23)C1(C)C (stereo unspecified)
inactive: S. cerevisiae deletion strains, locus YAL013W, strain DEP1, stronger effect = lower value 0.989 | S. cerevisiae deletion strains, locus YBR021W, strain FUR4, stronger effect = lower value 1.02 | S. cerevisiae deletion strains, locus YBR229C, strain ROT2, stronger effect = lower value 1 | S. cerevisiae deletion strains, locus YCL029C, strain bik1, stronger effect = lower value 0.995 | S. cerevisiae deletion strains, locus YDL035C, strain GPR1, stronger effect = lower value 0.972 | S. cerevisiae deletion strains, locus YDL074C, strain BRE1, stronger effect = lower value 0.791 | S. cerevisiae deletion strains, locus YDL101C, strain DUN1, stronger effect = lower value 0.995 | S. cerevisiae deletion strains, locus YDL134C, strain PPH21, stronger effect = lower value 0.989 | S. cerevisiae deletion strains, locus YDL185W, strain tfp1, stronger effect = lower value 0.963 | S. cerevisiae deletion strains, locus YDL192W, strain arf1, stronger effect = lower value 0.998 | S. cerevisiae deletion strains, locus YDR101C, strain arx1, stronger effect = lower value 1.01 | S. cerevisiae deletion strains, locus YDR150W, strain NUM1, stronger effect = lower value 0.98 | S. cerevisiae deletion strains, locus YDR162C, strain NBP2, stronger effect = lower value 1.01 | S. cerevisiae deletion strains, locus YDR318W, strain mcm21, stronger effect = lower value 0.992 | S. cerevisiae deletion strains, locus YDR388W, stronger effect = lower value 1 | S. cerevisiae deletion strains, locus YDR502C, strain sam2, stronger effect = lower value 1.01 | S. cerevisiae deletion strains, locus YEL061C, strain CIN8, stronger effect = lower value 1.01 | S. cerevisiae deletion strains, locus YER110C, stronger effect = lower value 1 | S. cerevisiae deletion strains, locus YER155C, strain BEM2, stronger effect = lower value 0.997 | S. cerevisiae deletion strains, locus YER167W, strain BCK2, stronger effect = lower value 0.994 | S. cerevisiae deletion strains, locus YGL078C, strain dbp3, stronger effect = lower value 0.993 | S. cerevisiae deletion strains, locus YGL086W, strain mad1, stronger effect = lower value 0.969 | S. cerevisiae deletion strains, locus YGL248W, strain PDE1, stronger effect = lower value 1.01 | S. cerevisiae deletion strains, locus YGR078C, strain PAC10, stronger effect = lower value 0.948 | S. cerevisiae deletion strains, locus YGR135W, strain pre9, stronger effect = lower value 1.04 | S. cerevisiae deletion strains, locus YGR229C, strain SMI1, stronger effect = lower value 0.986 | S. cerevisiae deletion strains, locus YGR252W, strain gcn5, stronger effect = lower value 0.961 | S. cerevisiae deletion strains, locus YHR030C, strain SLT2, stronger effect = lower value 0.998 | S. cerevisiae deletion strains, locus YHR079C, strain IRE1 (second series), stronger effect = lower value 0.972 | S. cerevisiae deletion strains, locus YHR094C, strain hxt1, stronger effect = lower value 0.989 | S. cerevisiae deletion strains, locus YHR129C, strain ARP1, stronger effect = lower value 1 | S. cerevisiae deletion strains, locus YHR200W, strain rpn10, stronger effect = lower value 1 | S. cerevisiae deletion strains, locus YIL066C, strain RNR3, stronger effect = lower value 0.973 | S. cerevisiae deletion strains, locus YIL073C, strain SPO22, stronger effect = lower value 0.882 | S. cerevisiae deletion strains, locus YIL125W, strain kgd1, stronger effect = lower value 1 | S. cerevisiae deletion strains, locus YIR030C, strain dcg1, stronger effect = lower value 1 | S. cerevisiae deletion strains, locus YJL095W, strain BCK1, stronger effect = lower value 1.01 | S. cerevisiae deletion strains, locus YJL134W, strain LCB3, stronger effect = lower value 1 | S. cerevisiae deletion strains, locus YJL168C, strain set2, stronger effect = lower value 1 | S. cerevisiae deletion strains, locus YJL187C, strain SWE1 (second series), stronger effect = lower value 0.994 | S. cerevisiae deletion strains, locus YJR043C, strain POL32, stronger effect = lower value 0.997 | S. cerevisiae deletion strains, locus YJR075W, strain HOC1, stronger effect = lower value 1.01 | S. cerevisiae deletion strains, locus YKL009W, strain mrt4, stronger effect = lower value 0.988 | S. cerevisiae deletion strains, locus YKL068W, stronger effect = lower value 0.982 | S. cerevisiae deletion strains, locus YKL085W, strain MDH1 (second series), stronger effect = lower value 0.994 | S. cerevisiae deletion strains, locus YKL085W, strain MDH1, stronger effect = lower value 0.994 | S. cerevisiae deletion strains, locus YKL190W, strain CNB1, stronger effect = lower value 0.977 | S. cerevisiae deletion strains, locus YKR001C, strain vps1, stronger effect = lower value 0.974 | S. cerevisiae deletion strains, locus YLR039C, strain RIC1, stronger effect = lower value 0.986 | S. cerevisiae deletion strains, locus YLR058C, strain SHM2, stronger effect = lower value 0.989 | S. cerevisiae deletion strains, locus YLR102C, strain apc9, stronger effect = lower value 0.995 | S. cerevisiae deletion strains, locus YLR262C, strain YPT6, stronger effect = lower value 0.954 | S. cerevisiae deletion strains, locus YLR268W, strain sec22, stronger effect = lower value 1.03 | S. cerevisiae deletion strains, locus YLR330W, strain CHS5, stronger effect = lower value 0.995 | S. cerevisiae deletion strains, locus YLR342W, strain FKS1 (second series), stronger effect = lower value 0.996 | S. cerevisiae deletion strains, locus YLR371W, strain rom2, stronger effect = lower value 0.983 | S. cerevisiae deletion strains, locus YLR418C, strain cdc73, stronger effect = lower value 1.01 | S. cerevisiae deletion strains, locus YML016C, strain PPZ1, stronger effect = lower value 1 | S. cerevisiae deletion strains, locus YML032C, strain rad52, stronger effect = lower value 0.986 | S. cerevisiae deletion strains, locus YML124C, strain tub3, stronger effect = lower value 1 | S. cerevisiae deletion strains, locus YMR078C, strain ctf18, stronger effect = lower value 1 | S. cerevisiae deletion strains, locus YMR223W, strain ubp8, stronger effect = lower value 0.99 | S. cerevisiae deletion strains, locus YMR263W, strain SAP30, stronger effect = lower value 0.982 | S. cerevisiae deletion strains, locus YMR307W, strain GAS1, stronger effect = lower value 0.924 | S. cerevisiae deletion strains, locus YNL067W, strain RPL9B, stronger effect = lower value 0.99 | S. cerevisiae deletion strains, locus YNL128W, strain TEP1, stronger effect = lower value 1 | S. cerevisiae deletion strains, locus YNL153C, strain GIM3, stronger effect = lower value 0.989 | S. cerevisiae deletion strains, locus YNL233W, strain BNI4, stronger effect = lower value 1 | S. cerevisiae deletion strains, locus YNL250W, strain rad50, stronger effect = lower value 0.985 | S. cerevisiae deletion strains, locus YNL271C, strain bni1, stronger effect = lower value 1 | S. cerevisiae deletion strains, locus YNL298W, strain CLA4, stronger effect = lower value 1.01 | S. cerevisiae deletion strains, locus YNL307C, strain MCK1, stronger effect = lower value 0.995 | S. cerevisiae deletion strains, locus YNL322C, strain KRE1, stronger effect = lower value 0.992 | S. cerevisiae deletion strains, locus YNR052C, strain pop2, stronger effect = lower value 0.999 | S. cerevisiae deletion strains, locus YOL006C, strain TOP1, stronger effect = lower value 0.937 | S. cerevisiae deletion strains, locus YOL012C, strain htz1 1.25 | S. cerevisiae deletion strains, locus YOL147C, strain pex11, stronger effect = lower value 0.995 | S. cerevisiae deletion strains, locus YOR061W, strain CKA2, stronger effect = lower value 0.996 | S. cerevisiae deletion strains, locus YOR069W, strain VPS5, stronger effect = lower value 0.998 | S. cerevisiae deletion strains, locus YOR136W, strain idh2, stronger effect = lower value 1 | S. cerevisiae deletion strains, locus YOR144C, strain elg1, stronger effect = lower value 0.994 | S. cerevisiae deletion strains, locus YOR184W, strain ser1, stronger effect = lower value 0.976 | S. cerevisiae deletion strains, locus YOR316C, strain cot1, stronger effect = lower value 1 | S. cerevisiae deletion strains, locus YPL055C, strain LGE1, stronger effect = lower value 0.908 | S. cerevisiae deletion strains, locus YPL241C, strain CIN2, stronger effect = lower value 0.987 | S. cerevisiae deletion strains, locus YPR119W, strain clb2, stronger effect = lower value 1 | S. cerevisiae deletion strains, locus YPR141C, strain kar3, stronger effect = lower value 0.998 | S. cerevisiae deletion strains, locus YPR163C, strain tif3, stronger effect = lower value 0.999 | S. cerevisiae deletion strains, locus YPR167C, strain met16, stronger effect = lower value 1 | S. cerevisiae deletion strains, strain wtn01, stronger effect = lower value 0.999 | S. cerevisiae strains, strain wild type, stronger effect = lower value 0.996
